KDM5B inh = Primary screen for KDM5B Histone Demethylases FDH-coupled qHTS. hit rate 2.6% among 220,000. Potency, µM (top dose mostly 57.7 µM), hits mostly inhibitors. KDM5B demethylase, FDH-coupled NADH fluorescence (FDH is formaldehyde dehydrogenase). AID 1347165, 2019; active = well fitted inhibition curve with a large enough effect; note: 0% is about no effect; nearly all actives have a fitted effect of over 70% in size
Target sequence (Q9UGL1 whole entry, looked up): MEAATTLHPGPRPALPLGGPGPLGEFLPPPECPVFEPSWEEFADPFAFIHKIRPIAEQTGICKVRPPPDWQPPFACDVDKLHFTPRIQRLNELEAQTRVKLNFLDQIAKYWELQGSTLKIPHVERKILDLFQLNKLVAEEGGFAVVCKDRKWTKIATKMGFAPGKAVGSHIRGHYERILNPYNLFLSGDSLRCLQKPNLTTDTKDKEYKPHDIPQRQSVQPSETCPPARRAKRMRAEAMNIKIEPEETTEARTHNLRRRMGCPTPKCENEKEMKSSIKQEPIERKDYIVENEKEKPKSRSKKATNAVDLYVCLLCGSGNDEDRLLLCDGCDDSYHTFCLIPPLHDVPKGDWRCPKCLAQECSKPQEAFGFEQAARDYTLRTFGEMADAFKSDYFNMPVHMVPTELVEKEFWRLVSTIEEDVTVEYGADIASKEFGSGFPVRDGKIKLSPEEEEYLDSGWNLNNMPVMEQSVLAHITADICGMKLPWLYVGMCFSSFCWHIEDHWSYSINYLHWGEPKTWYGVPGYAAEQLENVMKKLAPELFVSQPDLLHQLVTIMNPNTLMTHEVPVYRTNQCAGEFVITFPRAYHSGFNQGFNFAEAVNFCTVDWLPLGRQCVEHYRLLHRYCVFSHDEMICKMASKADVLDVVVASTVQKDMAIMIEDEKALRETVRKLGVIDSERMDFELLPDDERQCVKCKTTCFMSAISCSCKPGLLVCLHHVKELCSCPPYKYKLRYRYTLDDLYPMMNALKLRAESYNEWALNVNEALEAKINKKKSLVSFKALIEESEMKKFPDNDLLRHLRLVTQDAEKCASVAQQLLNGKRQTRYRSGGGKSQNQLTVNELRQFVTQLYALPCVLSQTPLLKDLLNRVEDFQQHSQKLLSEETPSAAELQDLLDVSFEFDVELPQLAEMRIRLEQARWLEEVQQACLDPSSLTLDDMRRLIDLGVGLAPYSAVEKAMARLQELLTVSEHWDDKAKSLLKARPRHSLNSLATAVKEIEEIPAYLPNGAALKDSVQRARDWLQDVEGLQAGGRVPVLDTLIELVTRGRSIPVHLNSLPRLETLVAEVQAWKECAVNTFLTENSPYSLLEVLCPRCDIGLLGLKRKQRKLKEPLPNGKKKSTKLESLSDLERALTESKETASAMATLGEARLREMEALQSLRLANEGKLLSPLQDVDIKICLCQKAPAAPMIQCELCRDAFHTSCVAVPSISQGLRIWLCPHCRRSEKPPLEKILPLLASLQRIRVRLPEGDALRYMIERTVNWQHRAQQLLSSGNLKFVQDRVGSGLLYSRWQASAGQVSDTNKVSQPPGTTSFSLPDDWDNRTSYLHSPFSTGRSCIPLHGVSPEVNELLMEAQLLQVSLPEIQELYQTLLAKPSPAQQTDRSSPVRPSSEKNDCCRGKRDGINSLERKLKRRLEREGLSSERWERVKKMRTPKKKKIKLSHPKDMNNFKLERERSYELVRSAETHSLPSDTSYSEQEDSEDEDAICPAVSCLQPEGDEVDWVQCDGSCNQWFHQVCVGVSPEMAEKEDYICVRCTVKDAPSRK
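qHTS format, multiple compound concentrations. Buffer 50 mM HEPES pH 7.5/0.01% Tween-20; 200 nM KDM5BΔAP final; 10 min compound preincubation; substrate-mix levels 12.5 µM peptide, 25 µM α-KG, 0.25 mM NAD⁺; 30 min RT; ΔRFU.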
* = called active by the depositor; i = inactive. This is one part of a sample in which hits are shown more often than they occur. Potency is the fitted concentration of half-maximal effect.

SMILES	KDM5B inh
CCN(CC)S(=O)(=O)c1cc(NS(=O)(=O)c2ccc(C)cc2C)ccc1C	i
COC[C@@H]1CN(C(=O)c2cn3ccccc3n2)C[C@H]1c1nc(C)no1	20µM*
Cc1nc(CCC(=O)N2CCc3c(nc(-c4ccccc4)[nH]c3=O)C2)n[nH]1	i
COCC1CCN(c2ccc(-c3nc(-c4ccccc4C)no3)cn2)C1 (stereo unspecified)	31.6µM*
Fc1cccc(NC(=S)NCc2ccccc2)c1	i
COc1ccc(-n2nnnc2C2CCN(S(=O)(=O)c3cc(F)ccc3C)CC2)cc1	i
CN1C(=O)c2cccn2CC1CNC(=O)c1ccccc1 (stereo unspecified)	i
CCOc1ccc(CNCC2CCCO2)cc1OCC (stereo unspecified)	i
O=C(O)c1cc(-c2ccccc2F)on1	i
Cc1ccccc1CN1CCN(c2nc3c(c(=O)[nH]c(=O)n3C)n2Cc2ccc(F)cc2)CC1	i
COCCn1c(C)nnc1-c1cc(-c2cccc(OC)c2)ccn1	35.5µM*
CCCN(Cc1cc2cc(C)ccc2[nH]c1=O)S(C)(=O)=O	i
O=C(NCc1ccc(F)cc1)c1nc(-c2cccnc2)c2ccccn12	112µM*
COc1ccccc1CCC(=O)N[C@@H]1CN(c2ncccn2)C[C@H]1CO	17.8µM*
Cc1ccoc1C(=O)Nc1ccc(-c2ccccc2)cc1	i
CCc1ccc(S(=O)(=O)Nc2ccc(N3CCCS3(=O)=O)cc2)s1	i
Cc1nc(-c2cccc(Cl)c2)n(CC(=O)Nc2cccc(C(C)C)c2)c(=O)c1CCO	i
Cc1ncccc1C(=O)N[C@@H]1CN(c2ncccn2)C[C@H]1CO	20µM*
O=C(CCC(=O)c1ccc(Cl)cc1)OCC(=O)c1ccc(-c2ccccc2)cc1	i
CCCCCOc1ccc(/C=C/C(=O)/C=C/c2ccc(OCCCCC)cc2)cc1	i
Cc1ccc(C2=NC3(CCN(C(=O)c4ccc5c(c4)OCO5)CC3)ON2)cc1	i
Cc1nc(CC(=O)NCc2ccccn2)cs1	i
c1ccc2nc(-n3nc(C4CCOC4)nc3C3CC3)cnc2c1 (stereo unspecified)	i
CC(CCc1ccccc1)NC(=O)c1ccc(Cn2ccn3nc4c(c3c2=O)CCCC4)cc1 (stereo unspecified)	35.5µM*
O=C(NC1CC1)c1nc(-c2ccc(F)cc2)c2ccccn12	31.6µM*
SMILES	KDM5B inh
Cc1ccc(N(Cc2cc3ccc(C)cc3[nH]c2=O)S(C)(=O)=O)cc1	i
N#Cc1ccc(NCc2c(F)cccc2Cl)cc1	i
COc1ccc(N2CCN(c3ncncc3-c3nc(-c4ccccc4)no3)CC2)cc1	i
CN(C)C(=O)c1ccc(-c2nnc3ccc(NC(=O)C4CCC4)cn23)cc1	22.4µM*
Cn1ccnc1C(NC(=O)COc1ccccc1-c1ccccc1)c1ccc(F)cc1 (stereo unspecified)	i
O=C(NCCc1ccc(Cl)cc1)C1CCc2nnc(-c3ccc(Cl)nc3)n21 (stereo unspecified)	i
O=C(c1cccc(F)c1)N1CCC2(CC1)N=C(c1ccccc1)NO2	i
O=C(N/N=C/c1ccccc1Br)c1csc2ccccc12	i
COc1cc(CSc2c(CC(C)C)cnc3c2c(=O)n(C)c(=O)n3C)cc(OC)c1	i
CC(C)(C)c1ccc(C(=O)Nc2nc3c(s2)C[C@@H]2[C@](C)(CO)[C@H](O)CC[C@@]2(C)[C@@H]3CC(=O)N2CCC(C(N)=O)CC2)cc1	i
COCC(=O)N[C@H]1C[C@H]2C(=O)Nc3ccc(/C=C/c4ccccc4)cc3C(=O)N2C1	i
O=C(CCc1cccnc1)NCc1cccc(C(F)(F)F)c1	i
Cc1ccc(CC(=O)N2CCC(NS(=O)(=O)c3ccc(Cl)cc3)CC2)cc1	i
CC1CCN(C(=O)COc2ccccc2-c2noc(-c3ccccc3F)n2)CC1	i
O=C(Nc1c(NCC2CCCCC2)c2ccccc2oc1=O)c1ccc2c(c1)OCO2	i
CC(C)N(Cc1nc(-c2ccccc2)no1)C(=O)Cc1ccc(-c2ccccc2)cc1	i
CCC(=O)Nc1nonc1-c1ccc(Cl)cc1	i
COc1ccc(Cn2c(-c3ccccc3)nc(C)c(CCO)c2=O)cc1F	i
CSc1cccc(Nc2ncncc2-c2nc(-c3ccccc3)no2)c1	i
O=C(Cc1ccc(Cl)cc1)NCc1nnc2cc(-c3nc(C4CC4)no3)ccn12	i
O=C(/C=C/c1ccccc1C(F)(F)F)c1cc2ccccc2o1	i
COc1ccc(CC(=O)NCC(=O)N2CCN(c3ccccn3)CC2)cc1	31.6µM*
CC(=O)N1CCC2(CC1)Oc1ccc(Br)cc1C1CC(c3ccccn3)=NN12 (stereo unspecified)	i
O=C(Nc1ccccc1)N1Cc2[nH]cnc2C[C@H]1c1nc(-c2ccc3c(c2)OCO3)no1	i
CC(C)(C)OC(=O)N1CCN(C(C(=O)O)c2c[nH]c3cc(Cl)ccc23)CC1 (stereo unspecified)	i
SMILES	KDM5B inh
COc1ccc(C2CC(=O)Oc3c2c(=O)[nH]c2ccccc32)cc1OC (stereo unspecified)	i
O=C(c1cccc(Cl)c1)N1CCC2(CC1)N=C(c1ccc(Br)cc1)NO2	i
CC(OC(=O)c1ccc(CCNS(C)(=O)=O)cc1)C(=O)N(C)C (stereo unspecified)	i
CCCCN1C(C(C)=O)=C(OC(=O)c2ccccc2OC)c2ccccc2S1(=O)=O	i
Cc1cn2nc(C(=O)Nc3ccc(C(=O)NCCc4cccs4)cc3)cc2c(=O)[nH]1	25.1µM*
Cc1cc(C)c2oc(-c3cc(NC(=O)c4ccco4)cc(C)c3O)nc2c1	i
Cc1cc(N2CCN(c3ccc(F)cc3)CC2)n2nc(Cc3cccc(F)c3)nc2n1	i
Cc1cccc(-c2noc([C@@H]3C[C@@H](O)CN3C3CCOCC3)n2)c1	i
Cc1ccc(C)c(NC(=O)c2cccc[n+]2[O-])c1	i
COc1ccccc1C(=O)Sc1ccc(Cl)cc1	i
COCCN1C(=O)c2ccccc2C(C(=O)NCCc2c[nH]c3ccccc23)C12CCCC2 (stereo unspecified)	22.4µM*
COc1cc(NC(=O)Nc2ccc3nc(N4CCOCC4)cc(C)c3c2)cc(OC)c1	i
COCCn1c(C)nnc1-c1cc(-c2ccnc(C)c2)ccn1	i
CC(C)C[C@H](NC(=O)c1cccc2c1-c1ccccc1C2=O)C(=O)O	i
CC(Sc1ccccn1)C(=O)Nc1ccc(Cl)cc1 (stereo unspecified)	i
CCNS(=O)(=O)c1cc(C(=O)NC)ccc1OC	i
O=C(NC1CCCC1)c1cccc(I)c1	i
CC1=C[C@@H](CN2CCN(c3cnccn3)CC2)[C@H](C(C)C)C[C@H]1Cc1nnc(-c2cccnc2)o1	31.6µM*
CC(Sc1ccc2c(c1)OCCO2)C(=O)c1ccc(F)cc1 (stereo unspecified)	i
CCc1ccccc1OCCN(C)Cc1ncc[nH]1	22.4µM*
Cc1nc2cc(NC(=O)COc3ccc(C(C)C)c(C)c3)ccc2o1	i
COC[C@@H]1CCCN1Cc1cc2cc3c(cc2[nH]c1=O)OCO3	28.2µM*

Source: PubChem BioAssay (National Center for Advancing Translational Sciences (NCATS))
